About 79,000 compounds went through this panel and 15% of them were active in at least one assay; those are over-represented in the sample as a whole. Calls of active or inactive are those of the source. Cut-off read from the data, not from the text of the source: active = growth inhibition above about 70%; inactive = the rest.
How the values were obtained:
[1] = NCI Yeast Anticancer Drug Screen. Data for the rad50 strain (AID 155);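 note: 0% = growth of vehicle-only cultures of the same strain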; settings: S. cerevisiae rad50 strain growth inhibition, active compounds read high
How it was run: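 DNA repair mutant yeast, compound exposure, growth read-out; inhibition is taken relative to vehicle.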

[2] = NCI Yeast Anticancer Drug Screen. Data for the mec2-1 strain (AID 157); settings: S. cerevisiae mec2-1 strain, active compounds read high
How it was run: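 Compounds were applied to mec2-1 yeast cells. Their growth was then compared with that of vehicle-treated cultures to give growth inhibition.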

[3] = NCI Yeast Anticancer Drug Screen. Data for the sgs1 mgt1 strain (AID 161);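 note: 0% = growth of cultures given vehicle only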; settings: S. cerevisiae sgs1 mgt1 strain, active compounds read high
How it was run: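 Compounds are added to genetically altered yeast, and growth is compared with cultures given vehicle alone to give percent inhibition.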

[4] = NCI Yeast Anticancer Drug Screen. Data for the cln2 rad14 strain (AID 165);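 note: 0% = growth equal to vehicle treated cultures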; settings: S. cerevisiae cln2 rad14 strain, active compounds read high
How it was run: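 Strain: cln2 rad14 yeast, altered in cell cycle control and DNA damage repair. Read-out: growth inhibition vs vehicle.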

[5] = NCI Yeast Anticancer Drug Screen. Data for the bub3 strain (AID 167); settings: S. cerevisiae bub3 mutant strain, active compounds read high
How it was run: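 In this screen, a yeast mutant lacking normal mitotic checkpoint function is challenged with compound. Relative growth versus vehicle gives the inhibition value.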

[6] = NCI Yeast Anticancer Drug Screen. Data for the mlh1 rad18 strain (AID 175); settings: S. cerevisiae mlh1 rad18 strain growth inhibition, active compounds read high
How it was run: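 A repair-deficient yeast strain is exposed to test compound, and growth is scored relative to vehicle-treated controls.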

[7] = at 5.0 µM (retest, dose inferred, filed as 0.5)
[8] = at 50.0 µM (retest, dose inferred, filed as 5.0)

Measured: growth inhibition

N#CI1OC(C(F)(F)F)(C(F)(F)F)c2ccccc21
active: [1]; [7] 72% | [1]; [8] 98% | [2]; [8] 99% | [2]; at 50.0 µM 92.2% | [3]; [7] 72% | [3]; [8] 99% | [3]; at 50.0 µM 87.7% | [4]; [8] 99% | [4]; at 50.0 µM 88.6% | [5]; [7] 91% | [5]; [8] 99% | [5]; at 50.0 µM 86.6% | [6]; [7] 87% | [6]; [8] 98% | [6]; at 50.0 µM 92.3%
inactive: [1]; at 50.0 µM 45.2% | [2]; [7] 61% | [4]; [7] 53%

O=C1CC(c2ccccc2)c2c(ccc3ccccc23)O1 (configuration not stated)
inactive: [1]; [7] -1% | [2]; [7] 1% | [2]; at 50.0 µM 62.2% | [3]; [7] -1% | [4]; [7] 6% | [4]; at 50.0 µM 45.5% | [5]; [7] 6% | [6]; [7] -1%
active: [1]; [8] 90% | [1]; at 50.0 µM 87% | [2]; [8] 86% | [3]; [8] 86% | [3]; at 50.0 µM 75.2% | [4]; [8] 77% | [5]; [8] 86% | [5]; at 50.0 µM 72% | [6]; [8] 88% | [6]; at 50.0 µM 72.8%

COC(=O)CSc1n[nH]c(-c2ccc(O)c([N+](=O)[O-])c2)n1
inactive: [1]; [7] 17% | [1]; [8] 47% | [1]; at 50.0 µM 53.9% | [2]; [7] 31% | [2]; [8] 56% | [2]; at 50.0 µM 53.2% | [3]; [7] 25% | [4]; [7] 40% | [4]; [8] 57% | [4]; at 50.0 µM 65.5% | [5]; [7] 35% | [5]; [8] 51% | [5]; at 50.0 µM 53% | [6]; [7] 30% | [6]; [8] 57% | [6]; at 50.0 µM 57.4%
active: [3]; [8] 71% | [3]; at 50.0 µM 75.6%

OCCC(CCN1CCOCC1)(c1ccccc1)C1(O)CCCC1 (configuration not stated)
inactive: [1]; [7] 3% | [1]; [8] 3% | [1]; at 50.0 µM -2.95% | [2]; [7] 5% | [2]; [8] 2% | [2]; at 50.0 µM 45.3% | [3]; [7] 8% | [3]; [8] 3% | [4]; [7] 2% | [4]; [8] 2% | [5]; [7] -3% | [5]; [8] -4% | [5]; at 50.0 µM 61.4% | [6]; [7] -2% | [6]; [8] -2%
active: [3]; at 50.0 µM 74.4% | [4]; at 50.0 µM 71.2% | [6]; at 50.0 µM 73.8%

NC1=NC2=C(CCCC2)C(c2cccs2)S1 (configuration not stated)
inactive: [1]; [7] 57% | [1]; at 50.0 µM 65.8% | [2]; [7] 39% | [2]; at 50.0 µM 32.4% | [4]; [7] 45% | [4]; [8] 49% | [4]; at 50.0 µM 37% | [5]; [7] 38% | [5]; at 50.0 µM 61.7% | [6]; [7] 61% | [6]; at 50.0 µM 60.6%
active: [1]; [8] 82% | [2]; [8] 78% | [3]; [7] 76% | [3]; [8] 87% | [3]; at 50.0 µM 75.7% | [5]; [8] 74% | [6]; [8] 92%

NC(=O)C(=CNc1nc(-c2ccc(Br)cc2)cs1)C(N)=O
inactive: [1]; [7] -5% | [2]; [7] -11% | [3]; [7] -3% | [4]; [7] -34% | [5]; [7] -11% | [6]; [7] -6%
active: [1]; [8] 92% | [1]; at 50.0 µM 99.5% | [2]; [8] 98% | [2]; at 50.0 µM 99.5% | [3]; [8] 92% | [3]; at 50.0 µM 99.5% | [4]; [8] 94% | [4]; at 50.0 µM 98.9% | [5]; [8] 99% | [5]; at 50.0 µM 99.5% | [6]; [8] 98% | [6]; at 50.0 µM 99.3%

CC(C)(C)C(=O)CC(=O)C(F)(F)C(F)(F)C(F)(F)F.[Ag]
active: [1]; [7] 97% | [1]; [8] 98% | [1]; at 50.0 µM 91.8% | [2]; [7] 99% | [2]; [8] 99% | [2]; at 50.0 µM 93% | [3]; [7] 99% | [3]; [8] 99% | [3]; at 50.0 µM 90% | [4]; [7] 92% | [4]; [8] 99% | [4]; at 50.0 µM 89.6% | [5]; [7] 98% | [5]; [8] 98% | [5]; at 50.0 µM 87.8% | [6]; [7] 98% | [6]; [8] 98% | [6]; at 50.0 µM 88.4%

COC(=O)c1c2c(cc3c1CC1(Cc4cc5c(c(C)c4C1)CCC5)C3)CCC2 (configuration not stated)
inactive: [1]; [7] 15% | [1]; [8] 12% | [1]; at 50.0 µM -32.5% | [2]; [7] 6% | [2]; [8] 5% | [2]; at 50.0 µM -46.4% | [3]; [7] 9% | [3]; [8] 12% | [3]; at 50.0 µM -31.9% | [4]; [7] -4% | [4]; [8] 13% | [4]; at 50.0 µM -11.1% | [5]; [7] 14% | [5]; [8] 10% | [5]; at 50.0 µM -13.1% | [6]; [7] 12% | [6]; [8] 11% | [6]; at 50.0 µM -22.9%

C1CCC(CC2CCC(NC3=NCCO3)CC2)CC1 (configuration not stated)
inactive: [1]; [7] -23% | [2]; [7] -12% | [3]; [7] -22% | [4]; [7] -8% | [5]; [7] -35% | [6]; [7] -9%
active: [1]; [8] 97% | [1]; at 50.0 µM 88.6% | [2]; [8] 96% | [2]; at 50.0 µM 87.5% | [3]; [8] 99% | [3]; at 50.0 µM 87.2% | [4]; [8] 91% | [4]; at 50.0 µM 88.2% | [5]; [8] 98% | [5]; at 50.0 µM 91.2% | [6]; [8] 99% | [6]; at 50.0 µM 84.3%
